The values that follow come from PubChem BioAssay AID602243 (Broad Institute, 2012).

The other results are listed elsewhere or left out. Activity calls are given as the source filed them. The rule behind the calls is not given here.

This assay can be described thus: V. cholerae lux activation without autoinducers – BH1578 luxS cqsA deficient, cherry-pick, plate reader, dose response (AID 602243). As to conditions: V. cholerae BH1578 lux reporter, luminescence, 6 h; series mostly up to 50 µM.
Take `COc1ccccc1CCNC(=O)C(=O)NCCC1CCCCN1S(=O)(=O)c1cccs1` (centres undefined): the call was inactive.
As for `COc1ccc(OCc2cn3c(C)cc(C)nc3n2)cc1`, the result was inactive.
With `COc1ccc(CNc2nnnn2C)cc1`, the result was inactive.
To `CCCS(=O)(=O)N1CCCC(C(=O)N2CCN(c3ccccc3)CC2)C1` (centres undefined) belongs “inactive”; to `CN(CC(=O)Nc1ccc(OC(F)(F)F)cc1)C(=O)C1CCC1`, “inactive”; to `COc1cc(S(=O)(=O)N(Cc2cccs2)C2CC2)ccc1-n1cnnn1`, “inactive”.
To `CCOc1ccc(CCNC(=O)C2CCN(c3ccc(N4CCOCC4)nn3)CC2)cc1OCC` belongs “inactive”; to `O=C(NCc1ccccn1)c1c(O)c2c([nH]c1=O)CCCC2`, “inactive”.
For the molecule `NC(=O)c1nsc(C(=O)N(CC(=O)NCc2ccc(F)cc2)Cc2ccco2)c1N`, the molecule was classed as inactive.
For `O=C(Nc1ccc2oc(-c3ccc4ccccc4c3)nc2c1)c1cccs1` the value was “inactive”; for `CC(C)CC(=O)N1CCN(Cc2ccccc2Br)CC1`, “inactive”.
Consider `O=C(Cc1ccc2c(c1)CCCC2)Nc1ccccc1Cl`, for which the call was inactive.
With `Cc1cccc(C(=O)OCC(=O)NCC(C)C)c1O`, the molecule was classed as inactive.
Regarding `NNC(=O)c1nnn(-c2nonc2N)c1CN1CCCC1`, the molecule was called inactive.
Consider `COc1ccc(N(CC(=O)NC2CCCCC2)C(=O)CNC(=O)c2ccco2)c(OC)c1`, for which the molecule was called inactive.
Consider `COCCn1nnnc1CN1CCC(NC(=O)Nc2cccc(OC)c2)CC1`, for which the outcome was inactive.
As to `O=C(NCCS(=O)(=O)N1CCN(c2ccccc2)CC1)c1ccco1`, the outcome was inactive.
In the case of `COc1ccc2[nH]c(=O)c(CNc3ccc(C)c(C)c3)cc2c1`, the molecule was classed as inactive.
Regarding `COc1ccc(S(=O)(=O)N2CCN(c3cnccn3)CC2)cc1`, the call was inactive.
